According to ChEMBL document CHEMBL4513216, “Probing the Open Global Health Chemical Diversity Library for Multistage-Active Starting Points for Next-Generation Antimalarials” (ACS Infect Dis, 2020):
Among all 69,000 compounds or so, about 8,600 (12%) showed an effect of 50% or more. The sample holds strong results, similar compounds and a random draw of the others, so the mix is not that of the screen.

System: Plasmodium berghei
Assay: Screen against P. berghei liver stage (PbLuc), transformed with Luciferase, at 10uM
Format: functional, HepG2
Conditions: tested at 10 uM

| SMILES | INHIBITION [%] |
| --- | --- |
| CCCn1ccnc1-c1nccn1CCC(N)=O | 29.8 |
| CCc1[nH]c2c(CNC(=O)C3CCC(=O)NC3)cc(C)cc2c1C (stereo unspecified) | -8.75 |
| COc1ccc(CNc2c(N3CCN(C)CC3)c(=O)c2=O)cc1 | 31.8 |
| O=C1CCC2(CCN(Cc3cscn3)CC2)CN1C1CCC(O)CC1 (stereo unspecified) | -60.7 |
| O=S(=O)(Cc1c(F)cccc1F)NCCOc1cccnc1 | 42.4 |
| CN(C)C(=O)Cc1nc(CN2CCCC2Cn2cncn2)cs1 (stereo unspecified) | 60.8 |
| O=C(c1c[nH]nn1)N1CCN(C(c2ccccc2)C(F)(F)F)CC1 (stereo unspecified) | -10.9 |
| O=C1C(NS(=O)(=O)c2ccc(F)c(F)c2)CCN1Cc1ccccc1 (stereo unspecified) | 21.5 |
| CCc1nc(CN2CCCC(N(C)CCc3cccs3)C2)no1 (stereo unspecified) | 56.6 |
| O=C(CCn1ncc2c(Cl)cccc21)NCCCn1cccn1 | -2.28 |
| CCN1Cc2ccccc2CC2(CCN(CC(=O)O)CC2)C1=O | 37.5 |
| c1cnc(N2CCC3(CCN(Cc4cccnc4)CC3)CC2)nc1 | 61.4 |
| COc1cc(CN(C)Cc2ccncc2)c(SC)cc1OC | 39.3 |
| O=C1CCCN1CCCC(=O)N1CCCC(Cc2cccnc2)C1 (stereo unspecified) | 41.2 |
| Cc1occc1C(=O)N1CCC2(CCN(C(=O)c3cccnc3)C2)CC1 | 28.5 |
| CCOCc1ncn2c1CN(C(=O)Nc1ccccc1)CC2 | -27 |
| Cc1nc2ccccc2n1Cc1cc(C(=O)N2C[C@@H](C)O[C@@H](C)C2)no1 | 74 |
| CN(Cc1nc(COc2ccccc2)no1)CC1Cc2ccccc2O1 (stereo unspecified) | 8.07 |
| COc1ccc(NC(=O)c2ccc(CN3CC[C@H](O)C3)cc2)c(OC)n1 | 26.7 |
| CCCN1CCC(N2CCC(Cn3cc(CC(C)O)nn3)CC2)CC1 (stereo unspecified) | 25.3 |
| CCOCC(=O)Nc1cc(-c2cccc(F)c2F)n[nH]1 | 10.7 |
| Cc1cc(CN2CCN(Cc3cnc4c(c3)c(C)nn4C)CC2)on1 | 11.5 |

| SMILES | INHIBITION [%] |
| --- | --- |
| O=C(NCCc1nnc2n1CCC2)NCC1(c2ccc(F)cc2)CC1 | 9.63 |
| CO[C@H]1C(=O)N(C)C2(CCNCC2)[C@@H]1C(=O)Nc1ccccc1 | 29 |
| CNc1nc2c(c(C(=O)N3CCCC3)n1)CN(Cc1ccco1)CC2 | 17.2 |
| CC(NCC1CCN(CCO)CC1)c1cccc(Cl)c1 (stereo unspecified) | 40.4 |
| O=C(NCCc1ccccc1)NCC(O)c1cccc(F)c1 (stereo unspecified) | -27 |
| CCc1ncc(C(=O)NCCNc2ncnc3sccc23)s1 | 96 |
| CCn1nc(C)c2nnn(CC(=O)Nc3ccccc3)c(=O)c21 | 49.9 |
| CN1CCC(NC(=O)c2cc(C3CCCCC3)nc3ccccc23)CC1 | 10.5 |
| O=C(CCc1cc(O)no1)N1CCC(Cc2ccc(F)cc2)CC1 | -3.12 |
| CCc1cc(O)n2nc(C3CCCN3C(=O)c3ccccn3)cc2n1 (stereo unspecified) | 18.85 |
| CN1CCN(c2ccc(NCc3ccsc3)cn2)CC1 | 69.3 |
| NC(=O)C1CCCN(c2ccc(CNC(=O)c3cc[nH]n3)cc2)C1 (stereo unspecified) | -25.8 |
| Cn1cnc(S(=O)(=O)N2CCCC2c2ccnc3nccn23)c1 (stereo unspecified) | 23.84 |
| COCCN1CCO[C@@H]2CN(Cc3ccccc3OC)C[C@@H]2C1 | 2.4 |
| CCc1noc(CN(CC(=O)N2CCCCC2)c2cccc(C)c2)n1 | 18 |
| CC(NCC(N)=O)c1c(F)cccc1Cl (stereo unspecified) | 67.1 |
| CN(Cc1ccccc1)c1cnn(CC2CCCCO2)c(=O)c1 (stereo unspecified) | 28.2 |
| CCC(NC(=O)NCC(=O)Nc1ccc(F)cc1)c1ccncc1 (stereo unspecified) | 58.3 |
| c1ccc(CN2CCc3c(COCc4ccncc4)cncc3C2)nc1 | 3.81 |
| CCc1nnc2n1CCN(C(=O)c1cc3cc(C)ccc3[nH]1)C2 | 10 |
| N#CCCCOc1cccc(CN2CCCC2c2ccc[nH]2)c1 (stereo unspecified) | 43.1 |
| CCN(CC)c1ncc2c(O)nc(C3CCNCC3)cc2n1 | 6.26 |

| SMILES | INHIBITION [%] |
| --- | --- |
| Cn1ncc2c1CCCC2NCc1cnc(-c2ccccc2)nc1 (stereo unspecified) | 33 |
| COc1ccccc1OC1CN(C(=O)Cc2c(C)nc(N)nc2C)C1 | 1.71 |
| CC(C)n1cc(CN2CCCN(C(=O)C3CCCN3C)CC2)cn1 (stereo unspecified) | 26.4 |
| COc1ccccc1OCC(=O)NCC(C)(O)C1CC1 (stereo unspecified) | -3.51 |
| Cc1cccc(N(C)Cc2cc(=O)n3oc(C)cc3n2)c1 | 43.5 |
| CCN1CC(COC(C)(C)C)Oc2ccncc2S1(=O)=O (stereo unspecified) | 13.1 |
| CN1CCCC(Cc2cc(N(C)C)ncn2)C1 (stereo unspecified) | 38.7 |
| Cc1ccoc1C(=O)NCc1ccnc(OCC(F)(F)F)c1 | -23.593 |
| CNC(=O)CN1CCOCC2(CN(CCC(F)(F)F)CCO2)C1 (stereo unspecified) | 43.9 |
| COc1cccc(C(=O)Nc2ccc(OC3CCN(C)CC3)cc2)c1 | 49.2 |
| C[C@H]1C[C@H]2CN(C(=O)CCc3ccccc3)CC[C@H]2O1 | -19 |
| NS(=O)(=O)CCN1CCOC(c2ccc(Cl)cc2)C1 (stereo unspecified) | -51.9 |
| CC(C(=O)NCCN1CCN(C)CC1)n1cncn1 (stereo unspecified) | 34.7 |
| COCc1ccccc1CNCc1c(C(C)C)nn(C)c1N(C)C | 20.85 |
| NC(=O)C1=NC2=NS(=O)(=O)c3ccccc3N2N1Cc1ccccc1Cl | 30.8 |
| Cc1cc2ncc(CN(C)C)c(C3CCN(C)CC3)n2n1 | 16.771 |
| Cc1csc2ncc(-c3ccnc(NC4CCOCC4)n3)c(=O)n12 | -9.27 |
| Cn1cc(Br)cc(NC(=O)Cc2cccs2)c1=O | 53.3 |
| CN(C)C(=O)[C@@H]1CCO[C@@H]2CCN(CCOCc3ccccc3)C[C@H]21 | 43.1 |
| CC(=O)N1CCCC1c1csc(Nc2cnccn2)n1 (stereo unspecified) | 13.5 |
| O=C(CO)N1C[C@H]2CN(Cc3cccc(F)c3)C(=O)[C@H]2C1 | 40.4 |
| CCCc1nnsc1C(=O)N1CCN(CC(O)C2CC2)CC1 (stereo unspecified) | 37.4 |

| SMILES | INHIBITION [%] |
| --- | --- |
| O=C(Cc1cccs1)NCC1(O)CCSC1 (stereo unspecified) | 54.8 |
| CCS(=O)(=O)N1CCn2cc(CN(C)Cc3ccco3)nc2C1 | 47.4 |
| CC(C)n1ccnc1CN1CCCN(C(=O)c2cscn2)CC1 | 54.9 |
| Cn1c(C(=O)NC(Cc2ccsc2)c2cccnc2)cc(=O)n(C)c1=O (stereo unspecified) | -12.3 |
| CCn1c(CC2CCN(S(=O)(=O)Cc3ccccc3)CC2)nn(C)c1=O | -28.1 |
| O=C(c1cnccn1)N1CCc2ncnc(-c3cccnc3)c2CC1 | 32.7 |
| CC(CN1CCOCC1)NC(=O)NCCc1ccc(Cl)s1 (stereo unspecified) | 53.4 |
| CCc1cnc(C)nc1N1CCC(Cc2cccc(C(=O)O)c2)C1 (stereo unspecified) | 47.2 |
| CN1Cc2c(C(=O)Nc3cccnc3)ncn2-c2ccccc2S1(=O)=O | 45.1 |
| CC(=O)N1CCCN(C(=O)NCCCn2cncn2)CC1 | -10.895 |
| COc1ccccc1C(=O)NC[C@H]1COCc2nc3c(C)cccc3n21 | 50.2 |
| CN(C(=O)C1CCCC1)C(c1cccc(F)c1)c1ccccn1 (stereo unspecified) | 5.7 |
| NC(=O)c1ccc(N2CCCCC2)c(NC(=O)c2cncc(Br)c2)c1 | 46.8 |
| CNc1nc(C)cc(NCc2cc(C)cc3c(C)c(C)[nH]c23)n1 | 87.9 |
| Cc1nc(CN2CC3(CCN(c4ncc(F)cn4)C3)CC2=O)cs1 (stereo unspecified) | -30 |
| CSCC(CCO)NC(=O)Nc1ccc(C)cc1Br (stereo unspecified) | 36.8 |
| CC(=O)N1CCC(Cc2ccc(-c3ccnn3C)nc2)CC1 | 9.45 |
| Cc1c(C)n(Cc2ccccn2)c2nc3c(c(N)c12)CCCC3 | 58.4 |
| CC(C)NC(=O)N1CCC[C@H]1C(=O)NCCCc1cnn(C)c1 | -34.6 |
| CCOc1cc(CNCc2ncc[nH]2)c(Cl)cc1OC(C)C | 33.1 |
| Cc1cccc(NC(=O)c2[nH]nc(C(C)C)c2Br)n1 | 65 |
| CNc1cc(N2CCCC2CNCc2cccc(C(N)=O)c2)ncn1 (stereo unspecified) | 39.5 |

| SMILES | INHIBITION [%] |
| --- | --- |
| CSCC(=O)N1CCCN(c2ccccc2C)CC1 | 84.5 |
| c1ccc2nc(N3CCCC3)c(NCc3nnc4n3CCC4)nc2c1 | 16.1 |
| O=C(CCN1CCN(c2ccc3nncn3n2)CC1)NC1CCCC1 | -51.5 |
| Cc1oc(-c2ccco2)nc1CN1CCc2cnc(C(C)C)nc2C1 | 21.9 |
| O=C(Cn1nc2c(cc1=O)CCCC2)N[C@@H](C(=O)O)c1ccccc1 | -19 |
| O=C(CCc1nc2ccccc2[nH]1)N1CCCC(n2cccn2)C1 (stereo unspecified) | 40.75 |
| CCNc1ncc(C(=O)NCc2ccc3nsnc3c2)cn1 | 31.9 |
| O=C(c1cscn1)N1CCC2(CN(Cc3nccs3)C2)C1 | 15.9 |
| Cc1ncccc1CNC1CCCN(Cc2noc(C3CC3)n2)C1 (stereo unspecified) | 46.2 |
| COc1ccc(COCC(O)CNC(=O)c2cccc(OC)c2)cc1 (stereo unspecified) | 23.5 |
| COC1COC2(CCN(C(=O)c3ncccn3)CC2)C1 (stereo unspecified) | 37.8 |
| CCN(CC)C(=O)C1CCC2(CCNCC2)O1 (stereo unspecified) | 57.9 |
| CCn1cc(C(=O)NCCc2nc(-c3ccc(C)cc3)n[nH]2)c(C)n1 | 12.8 |
| CCC(C)C(=O)NCCCn1nc(C)cc1C (stereo unspecified) | -2.48 |
| O=C(NCCNc1cc(N2CCCC2)cnn1)Nc1ccccc1F | 53.8 |
| CCc1n[nH]c(C2CN(C(=O)Cc3cccs3)CCO2)n1 (stereo unspecified) | -33.7 |
| CCc1n[nH]c(C2CN(C(=O)c3nc(C)n4ccccc34)CCO2)n1 (stereo unspecified) | 17.8 |
| Cc1ccccc1-n1cnc(Cl)c1CO | 59.3 |
